{"source": "PubChem BioAssay AID602410", "about": "(Johns Hopkins Ion Channel Center, 2012)", "note": "In all, about 340,000 compounds went through this assay and about 2,800 (0.82%) were called active. This is one part of a sample in which actives are shown more often than they occur.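 The calls were made as follows: active = B-score under library mean minus 4 SD, starting fluorescence ratio at most library mean plus 5 SD; inactive = the rest.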", "data": [{"biological_target": "Potassium channel subfamily K member 3 (Homo sapiens) (UniProt O14649)", "sequence (O14649 whole entry, looked up)": "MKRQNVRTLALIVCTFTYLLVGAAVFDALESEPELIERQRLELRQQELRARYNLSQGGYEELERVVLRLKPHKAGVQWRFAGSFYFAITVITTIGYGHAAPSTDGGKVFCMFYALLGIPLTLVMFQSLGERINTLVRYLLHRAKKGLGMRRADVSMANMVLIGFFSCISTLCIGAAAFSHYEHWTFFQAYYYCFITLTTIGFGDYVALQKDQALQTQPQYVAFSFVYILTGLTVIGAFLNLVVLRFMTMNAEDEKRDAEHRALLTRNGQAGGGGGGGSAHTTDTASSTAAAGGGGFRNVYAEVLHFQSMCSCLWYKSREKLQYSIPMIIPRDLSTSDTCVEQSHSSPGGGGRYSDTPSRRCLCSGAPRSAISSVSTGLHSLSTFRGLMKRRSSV", "test": "blockers of TASK1 two-pore potassium channel – CHO cells, FluxOR thallium flux, B-score, primary screen (AID 602410);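 as to B-score: more negative B-score means stronger inhibition of thallium flux through KCNK3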", "settings": "CHO-KCNK3 thallium flux, FluxOR fluorescence, at 10 µM; active compounds read low", "values": [{"smiles": "CCc1cccc(NC(=O)C2CCCN(S(=O)(=O)c3ccc4[nH]c(=O)ccc4c3)C2)c1", "note": "(stereo not drawn)", "B-score": "inactive"}, {"smiles": "CC1CCN(C(=O)/C(=C\\c2ccccc2F)NC(=O)c2ccccc2)CC1", "B-score": "inactive"}, {"smiles": "Cc1cccc(C)c1N1CCN(S(=O)(=O)N2CCOCC2)CC1", "B-score": "inactive"}, {"smiles": "Fc1cc(Br)ccc1NC(=S)Nc1cccnc1", "B-score": "inactive"}, {"smiles": "O=C(Nc1ccc(Cl)cn1)c1ccc2c(c1)OCCO2", "B-score": "inactive"}, {"smiles": "CN(CC(=O)Nc1ccc(F)cc1)CC(=O)Nc1ccc(Cl)c(S(=O)(=O)N2CCOCC2)c1", "B-score": "inactive"}, {"smiles": "CC(C)CCNC(=O)CN(C(=O)Cn1nnc(-c2ccc(F)cc2)n1)C1CCCC1", "B-score": "inactive"}, {"smiles": "O=C(NC(=S)Nc1ccccc1N1CCCCC1)c1ccc(F)cc1", "B-score": "inactive"}, {"smiles": "COc1ccc(N2CCN(C3CCCCC3NS(=O)(=O)c3ccccc3)CC2)cc1", "note": "(stereo not drawn)", "B-score": "inactive"}, {"smiles": "Cc1ccc(NC(=O)Nc2cc(-c3ccccc3)nn2C)cc1Cl", "B-score": "inactive"}, {"smiles": "CC[n+]1cc(C)ccc1/C=C/c1ccc(N(C)C)cc1", "B-score": "-8.95 (active)"}, {"smiles": "C=CCn1cc(Cl)cc(C(=O)Nc2ccccc2)c1=O", "B-score": "inactive"}, {"smiles": "O=C(NCc1cn2ccsc2n1)Nc1cccc(Cl)c1", "B-score": "inactive"}, {"smiles": "CCOC(=O)N1CCN(C(=O)c2ccc3c(c2)N(Cc2ccc(C)cc2)CCS3)CC1", "B-score": "inactive"}, {"smiles": "O=[N+]([O-])c1cc2ccccc2nc1-c1ccccc1", "B-score": "inactive"}, {"smiles": "COc1cc(C)c(Cl)cc1S(=O)(=O)n1ccnc1", "B-score": "inactive"}, {"smiles": "FC(F)(F)c1cccc(-c2cc3ccccc3nc2N2CCCC2)c1", "B-score": "-9.37 (active)"}, {"smiles": "COc1ccccc1N1CCC(N2CCN(CC(C)(C)C)C(CCO)C2)CC1", "note": "(stereo not drawn)", "B-score": "inactive"}, {"smiles": "CCOc1ccccc1Oc1cn[nH]c1-c1ccc(OC)cc1O", "B-score": "-8.87 (active)"}, {"smiles": "CCCCCC(O)c1cccc(OCc2ccc3ccccc3n2)c1", "note": "(stereo not drawn)", "B-score": "-9.81 (active)"}, {"smiles": "CCOC(=O)C1CCN(C(=O)C2CCN(S(=O)(=O)CC)CC2)CC1", "B-score": "inactive"}, {"smiles": "CCc1ccc(OC(C)C(=O)Nc2ccc(S(=O)(=O)Nc3cc(C)on3)cc2)cc1", "note": "(stereo not drawn)", "B-score": "inactive"}, {"smiles": "O=c1oc2c(CN3CCCCC3)c(O)ccc2c2c1CCCCC2", "B-score": "inactive"}, {"smiles": "Cc1cc(C)cc(C(=O)NCCN2CCOCC2)c1", "B-score": "inactive"}, {"smiles": "CN1c2ccc(C=O)c3c(C=O)ccc(c23)N(C)C1(C)C", "B-score": "-11.3 (active)"}, {"smiles": "COc1ccccc1Oc1ccc(N2CC(C(=O)OCC(=O)c3ccc(F)cc3)CC2=O)cc1", "note": "(stereo not drawn)", "B-score": "inactive"}, {"smiles": "COc1ccccc1N1CCN(c2nc(C)cc(=O)[nH]2)CC1", "B-score": "inactive"}, {"smiles": "Cc1occc(=O)c1OCc1ccc(F)cc1", "B-score": "inactive"}]}]}
